Results: PubChem BioAssay (NCATS)
Inconclusive results are not listed. Active and inactive are the calls of the source. Unless noted, the call rests on the fitted dose curve; in most records, active means well fitted curve in the direction sought with a large enough effect; inconclusive means small, poorly fitted or top-dose-only effect, or another doubt; inactive means no such curve, though single readings can be large; an effect the other way counts as inactive or inconclusive.

Legend:
[1] = target: Phosphoglycerate kinase, glycosomal (Trypanosoma brucei brucei) (UniProt P07378); test: qHTS Validation Assay to Find Inhibitors of Phosphoglycerate Kinase (AID 504547); conditions: enzymatic PGK inhibition, coupled luminescence read-out; series mostly up to 57.5 µM
Procedure, shortened: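 Compounds are pinned into the substrate/PGK mixture, and GAPDH (100nM final) is added to start the reaction by producing 1,3-BPG. After 60 minutes at room temperature, Kinase-Glo Plus is added and luminescence is measured 10 minutes later.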

[2] = target: phosphoglycerate mutase (Leishmania major) (UniProt Q4Q090); test: qHTS Validation Assay to Find Inhibitors of Phosphoglycerate Mutase (AID 504548); conditions: biochemical enzyme activity; Potency: inhibition qHTS; series mostly up to 57.5 µM
Procedure, shortened: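 Luminescent end-point read-out via Kinase-GloPlus after a 10-minute development. Reaction: 1.25nM Leishmania major PGAM with substrate and compound, 45 minutes at room temperature in TEA buffer (pH 7.6) with MgCl2 and Tween-20.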

[3] = target: Ubiquitin carboxyl-terminal hydrolase 1 (Homo sapiens) (UniProt O94782); test: Inhibitors of USP1/UAF1: Pilot qHTS (AID 504865); conditions: purified USP1/UAF1, Ub-rhodamine cleavage fluorescence; series mostly up to 114 µM; further: nearly all actives have a fitted effect of over 35% in size; further: potency means the concentration at half of the fitted maximal effect
Procedure, shortened: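 Enzyme-free wells gave the negative control, while test wells held 1nM USP1/UAF1 preincubated with compound for 15 min at room temperature. Ub-Rho at 150nM final started the reaction, and fluorescence at 480/540 nm was recorded kinetically.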

[4] = target: Peptidyl-prolyl cis-trans isomerase NIMA-interacting 1 (Homo sapiens) (UniProt Q13526); test: qHTS Validation Assay to Find Inhibitors of Pin1 (AID 504536; active means well fitted inhibition curve with a large enough effect in the polarisation, with a control signal flat, not every such curve was filed as active; the % refers to the polarisation); conditions: Pin1 fluorescence polarization peptide binding assay; series mostly up to 57.5 µM
Procedure, shortened: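 Fluorescence polarization competition: compounds (titration) displace HiFluor-488-labeled Pin1-1b peptide from Pin1 (0.3 uM final) in pH 7.5 HEPES buffer with DTT, 10 min at room temperature; %Activity normalized to no-enzyme wells, curves fitted.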

[5] = qHTS for Inhibitors of ATXN expression: Validation of Cytotoxic Assay (AID 588349); conditions: cytotoxicity counter-screen for ATXN expression inhibitors, cell viability; series mostly up to 57.1 µM
Procedure, shortened: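 Cytotoxicity counter-screen: ATP-based luminescent viability (CellTiter Glo) after 72 hr exposure of HEK293 cells to a compound titration at 37 degrees C.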

[6] = qHTS for Inhibitors of ATXN expression: Validation (AID 588378); conditions: cell-based ATXN2 expression reporter assay, luminescence; series mostly up to 57.1 µM; further: nearly all actives have a fitted effect of over 75% in size
Procedure, shortened: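 After a 2 h attachment and 24 h compound incubation, HEK293-ATXN2-FFLuc wells are read for fluorescence at 405 nm excitation/525 nm emission as a viability measure, then for Bright-Glo luminescence reflecting ATXN2 expression.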

[7] = target: DNA dC->dU-editing enzyme APOBEC-3G (Homo sapiens) (UniProt Q9HC16); test: qHTS for inhibitors of Vif-A3G interactions: Validation (AID 588379); conditions: Vif-A3G protein interaction assay; series mostly up to 46.1 µM
Procedure, shortened: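 Yellow fluorescence (Ex 488, Em 500-530) of Vif-coexpressing HeLa A3G-eYFP cells, scanned by Acumen cytometer, reports blocked A3G degradation. Cells plated at 700/well overnight at 37 deg C before compound addition, then a further overnight compound incubation at 37 deg C.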

Measured: Potency

Sequence of Peptidyl-prolyl cis-trans isomerase NIMA-interacting 1 (Homo sapiens) (Q13526 whole entry, looked up): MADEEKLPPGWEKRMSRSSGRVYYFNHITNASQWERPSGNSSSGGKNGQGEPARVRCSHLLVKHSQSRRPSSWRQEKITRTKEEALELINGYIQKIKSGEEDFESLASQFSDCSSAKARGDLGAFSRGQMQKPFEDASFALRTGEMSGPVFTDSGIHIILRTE
Sequence of Phosphoglycerate kinase, glycosomal (Trypanosoma brucei brucei) (P07378 whole entry, looked up): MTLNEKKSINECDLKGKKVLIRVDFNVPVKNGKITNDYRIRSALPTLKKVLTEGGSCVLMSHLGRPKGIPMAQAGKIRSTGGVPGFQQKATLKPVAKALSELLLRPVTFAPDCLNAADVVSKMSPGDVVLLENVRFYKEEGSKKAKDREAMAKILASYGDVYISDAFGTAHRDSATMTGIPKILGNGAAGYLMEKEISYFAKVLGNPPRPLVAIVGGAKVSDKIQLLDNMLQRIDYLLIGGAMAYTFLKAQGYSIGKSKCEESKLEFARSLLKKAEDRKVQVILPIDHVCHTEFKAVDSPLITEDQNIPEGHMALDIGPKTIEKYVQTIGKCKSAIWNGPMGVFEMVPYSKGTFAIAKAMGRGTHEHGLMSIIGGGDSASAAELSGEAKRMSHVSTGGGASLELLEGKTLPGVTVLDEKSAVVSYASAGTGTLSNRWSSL
Sequence of Ubiquitin carboxyl-terminal hydrolase 1 (Homo sapiens) (O94782 whole entry, looked up): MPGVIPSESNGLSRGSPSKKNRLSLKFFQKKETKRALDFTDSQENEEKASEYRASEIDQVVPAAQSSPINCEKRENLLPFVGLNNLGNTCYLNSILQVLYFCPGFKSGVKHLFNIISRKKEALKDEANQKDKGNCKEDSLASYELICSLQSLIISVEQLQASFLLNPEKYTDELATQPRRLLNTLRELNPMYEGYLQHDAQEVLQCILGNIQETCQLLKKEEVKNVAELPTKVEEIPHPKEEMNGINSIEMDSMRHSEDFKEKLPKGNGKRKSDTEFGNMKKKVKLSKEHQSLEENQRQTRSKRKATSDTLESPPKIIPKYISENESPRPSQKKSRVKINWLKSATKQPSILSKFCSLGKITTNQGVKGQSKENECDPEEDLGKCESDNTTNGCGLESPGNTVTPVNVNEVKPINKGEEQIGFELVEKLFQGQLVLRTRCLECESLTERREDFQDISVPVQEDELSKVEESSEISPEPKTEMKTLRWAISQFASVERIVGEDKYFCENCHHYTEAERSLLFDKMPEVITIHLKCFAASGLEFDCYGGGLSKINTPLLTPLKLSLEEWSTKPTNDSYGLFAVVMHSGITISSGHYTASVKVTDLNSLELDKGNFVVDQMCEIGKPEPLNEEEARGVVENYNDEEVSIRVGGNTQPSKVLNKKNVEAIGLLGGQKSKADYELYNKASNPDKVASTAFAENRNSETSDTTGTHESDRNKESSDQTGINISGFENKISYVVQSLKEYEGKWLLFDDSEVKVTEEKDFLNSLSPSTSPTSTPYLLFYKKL
Sequence of phosphoglycerate mutase (Leishmania major) (Q4Q090 1-553): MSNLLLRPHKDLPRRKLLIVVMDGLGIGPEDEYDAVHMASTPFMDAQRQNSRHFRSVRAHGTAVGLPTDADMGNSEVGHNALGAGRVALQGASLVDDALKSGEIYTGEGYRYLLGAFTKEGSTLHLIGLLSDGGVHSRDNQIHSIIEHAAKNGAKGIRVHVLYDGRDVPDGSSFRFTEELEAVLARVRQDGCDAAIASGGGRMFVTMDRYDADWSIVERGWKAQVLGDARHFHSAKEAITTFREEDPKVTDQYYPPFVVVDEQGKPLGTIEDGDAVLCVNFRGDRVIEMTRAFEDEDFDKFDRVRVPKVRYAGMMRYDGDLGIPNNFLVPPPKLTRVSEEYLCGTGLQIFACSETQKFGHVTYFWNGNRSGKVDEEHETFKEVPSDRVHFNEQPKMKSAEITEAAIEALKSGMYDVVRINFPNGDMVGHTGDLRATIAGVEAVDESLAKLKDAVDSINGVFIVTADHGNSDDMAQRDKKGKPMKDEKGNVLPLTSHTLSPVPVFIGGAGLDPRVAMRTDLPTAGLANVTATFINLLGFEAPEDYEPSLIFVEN
Sequence of DNA dC->dU-editing enzyme APOBEC-3G (Homo sapiens) (Q9HC16 whole entry, looked up): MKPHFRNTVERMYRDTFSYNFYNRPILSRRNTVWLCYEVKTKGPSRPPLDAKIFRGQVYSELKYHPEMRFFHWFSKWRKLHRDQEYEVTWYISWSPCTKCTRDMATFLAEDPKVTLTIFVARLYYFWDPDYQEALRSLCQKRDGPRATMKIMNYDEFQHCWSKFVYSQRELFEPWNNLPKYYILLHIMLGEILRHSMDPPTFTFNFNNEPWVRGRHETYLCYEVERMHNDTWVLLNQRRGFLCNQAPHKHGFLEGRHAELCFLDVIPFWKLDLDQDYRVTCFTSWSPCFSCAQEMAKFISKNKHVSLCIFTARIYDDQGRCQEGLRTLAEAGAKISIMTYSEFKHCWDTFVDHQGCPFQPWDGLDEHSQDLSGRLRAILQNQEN

N#C/C(=C\c1ccc(-c2cc(Cl)ccc2Cl)o1)C(=O)Nc1cccc2ncccc12
active: [3] 15.8 µM
inactive: [1] | [2]

Oc1cc2c(cc1O)CN(C(=S)NCCc1ccc(Cl)cc1)CCC2
inactive: [4] | [1] | [5] | [6] | [7]

CCCCCCCCc1ccc(-c2ccc(C(=O)O)cc2)cc1
inactive: [1] | [2] | [5] | [6]
active: [3] 50.1 µM

C=CC(=O)c1ccc(CCCCCC)cc1
active: [3] 56.2 µM
inactive: [4] | [1] | [5] | [6]

C[N+](C)(C)CCOP(=O)(O)OP(=O)([O-])OC[C@H]1O[C@@H](n2ccc(N)nc2=O)[C@H](O)[C@@H]1O
inactive: [1] | [2] | [3] | [5] | [6]

CC(C)NC[C@@H](O)c1ccc(O)c(O)c1
inactive: [1] | [2] | [3]

CNC(=O)[C@H]1O[C@@H](n2cnc3c(NCc4ccc(N)cc4)ncnc32)[C@H](O)[C@@H]1O
inactive: [4] | [1] | [3] | [5] | [6]

Cn1ncc(S(=O)(=O)Cc2ccccc2)c(Br)c1=O
active: [3] 12.6 µM
inactive: [4] | [1]

Cc1nc2sccn2c(=O)c1CCN1CCC(=C(c2ccccc2)c2ccc(F)cc2)CC1
inactive: [4] | [1] | [2] | [6] | [7]

CCOC(=O)C1=C(C)NC(C)=C(C(=O)OCC)C1c1c(F)c(F)c(F)c(F)c1F
inactive: [4] | [1] | [5] | [6]

CCOC(=O)N1CCN(/[N+]([O-])=N/Oc2ccc([N+](=O)[O-])cc2[N+](=O)[O-])CC1
inactive: [4] | [1] | [2] | [6]
